18 targets from the supplement of paper PMC10849652 can be followed below.

About 8,800 targets were measured; listed, in parts, are those with a hit and a random draw of the rest. About 0.5% of all pairs of compound and target were hits. Values without a mark were called inactive.

Common to all, as to assay: log2 fold change, soluble protein after heating vs DMSO (PISA); higher = thermal stabilisation; K562 lysate, 10 uM; active = over 0.2 and 3.5 SD of the protein, either way, in both replicates (recomputed)
Compound in assay [1]: NCC(=O)Nc1ccc(-n2nc(C(F)(F)F)cc2-c2ccc3c(ccc4ccccc43)c2)cc1
In short, it runs like this: (§1)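 K562 pellets were dounce-homogenised in PBS pH 7.4 with 1 mM MgCl2, and the crude extract at 1 mg/mL protein was treated with 10 μM compound for 30 min. Aliquots were heated for 3 min across 48°C-58°C, pooled, and brought to 0.5% NP-40 at 4°C; soluble protein was the supernatant after 21,000xg for 90 min. Soluble protein was quantified by TMTpro 16plex LC-MS/MS with channel sums equalised, and reported as log2 fold change in thermal stability against DMSO controls, with values from duplicates.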

Compound in another assay: O=C(CCCCCCC(=O)Nc1ccccc1)NO [vorinostat]
In a few lines:
as §1

Compound in another assay: O=C(O)c1ccc2c(c1)nc(Nc1cccc(Cl)c1)c1ccncc12 [silmitasertib]
In short, it runs like this:
as §1

Compound in assay [2]: O=C1NC(=O)C(c2cnc3ccccn23)=C1c1cn2c3c(cc(F)cc13)CN(C(=O)N1CCCCC1)CC2
In a few lines: as §1

Compound in another assay: c1cn2cc(-c3ccc4cn[nH]c4c3)nc(Nc3ccc(N4CCOCC4)cc3)c2n1 [entospletinib]
In a few lines: as §1

Chain of UniProt P24311 (P24311 whole entry, looked up): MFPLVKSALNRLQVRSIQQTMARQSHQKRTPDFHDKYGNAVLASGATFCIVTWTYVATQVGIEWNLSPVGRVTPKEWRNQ
Chain of UniProt P39880 (P39880 whole entry, looked up): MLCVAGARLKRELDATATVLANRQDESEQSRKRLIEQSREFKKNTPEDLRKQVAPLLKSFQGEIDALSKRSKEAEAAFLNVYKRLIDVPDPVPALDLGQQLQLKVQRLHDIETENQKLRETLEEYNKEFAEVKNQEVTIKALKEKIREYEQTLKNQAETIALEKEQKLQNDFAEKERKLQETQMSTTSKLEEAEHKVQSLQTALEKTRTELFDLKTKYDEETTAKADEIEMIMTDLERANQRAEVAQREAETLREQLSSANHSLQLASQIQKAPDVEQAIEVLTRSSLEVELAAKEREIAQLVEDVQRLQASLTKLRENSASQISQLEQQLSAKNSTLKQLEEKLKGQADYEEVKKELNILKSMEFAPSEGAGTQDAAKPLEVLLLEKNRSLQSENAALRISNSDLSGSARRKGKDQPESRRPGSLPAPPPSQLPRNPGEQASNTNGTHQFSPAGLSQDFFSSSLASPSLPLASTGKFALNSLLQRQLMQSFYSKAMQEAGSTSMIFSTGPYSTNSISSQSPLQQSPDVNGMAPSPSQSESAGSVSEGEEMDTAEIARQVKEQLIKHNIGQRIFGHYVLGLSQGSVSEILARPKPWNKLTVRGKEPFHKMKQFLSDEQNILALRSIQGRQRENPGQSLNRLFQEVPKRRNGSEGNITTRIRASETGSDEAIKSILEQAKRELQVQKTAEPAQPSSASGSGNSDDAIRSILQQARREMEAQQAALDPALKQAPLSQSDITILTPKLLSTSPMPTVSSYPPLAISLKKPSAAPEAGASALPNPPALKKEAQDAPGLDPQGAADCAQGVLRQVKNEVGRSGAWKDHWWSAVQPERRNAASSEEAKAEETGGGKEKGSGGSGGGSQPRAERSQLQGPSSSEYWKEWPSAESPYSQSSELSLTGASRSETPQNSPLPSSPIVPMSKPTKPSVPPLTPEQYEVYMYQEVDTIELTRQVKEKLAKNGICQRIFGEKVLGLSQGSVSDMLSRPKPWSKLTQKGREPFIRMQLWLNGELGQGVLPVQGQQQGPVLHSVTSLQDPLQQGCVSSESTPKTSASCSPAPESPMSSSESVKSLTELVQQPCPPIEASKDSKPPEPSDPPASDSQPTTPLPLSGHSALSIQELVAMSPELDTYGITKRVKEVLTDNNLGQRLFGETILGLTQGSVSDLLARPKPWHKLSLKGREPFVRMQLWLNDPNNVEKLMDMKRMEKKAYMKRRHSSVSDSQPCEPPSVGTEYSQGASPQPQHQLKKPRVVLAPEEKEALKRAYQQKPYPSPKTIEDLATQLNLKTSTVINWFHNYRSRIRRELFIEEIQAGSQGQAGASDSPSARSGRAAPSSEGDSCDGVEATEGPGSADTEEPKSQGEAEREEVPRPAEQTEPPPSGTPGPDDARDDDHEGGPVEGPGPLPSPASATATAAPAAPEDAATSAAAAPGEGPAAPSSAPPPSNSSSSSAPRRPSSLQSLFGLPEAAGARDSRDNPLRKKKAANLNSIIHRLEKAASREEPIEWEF
Chain of UniProt Q9NZN8 (Q9NZN8 whole entry, looked up): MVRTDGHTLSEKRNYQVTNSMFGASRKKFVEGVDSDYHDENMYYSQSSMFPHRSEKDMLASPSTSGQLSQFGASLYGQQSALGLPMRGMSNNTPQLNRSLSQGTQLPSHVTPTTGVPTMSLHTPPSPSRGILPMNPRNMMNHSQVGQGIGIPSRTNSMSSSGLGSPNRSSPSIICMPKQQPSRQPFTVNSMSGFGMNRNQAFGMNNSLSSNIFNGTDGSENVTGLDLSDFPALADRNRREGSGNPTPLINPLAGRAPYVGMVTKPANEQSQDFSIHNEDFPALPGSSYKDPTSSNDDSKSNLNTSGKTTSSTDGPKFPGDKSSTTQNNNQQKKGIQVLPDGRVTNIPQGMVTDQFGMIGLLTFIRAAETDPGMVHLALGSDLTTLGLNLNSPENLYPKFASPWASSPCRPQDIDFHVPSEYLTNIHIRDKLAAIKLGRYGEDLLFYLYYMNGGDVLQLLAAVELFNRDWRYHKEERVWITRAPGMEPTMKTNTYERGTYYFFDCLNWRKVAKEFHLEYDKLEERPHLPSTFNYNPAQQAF
Chain of UniProt P57737 (P57737 whole entry, looked up): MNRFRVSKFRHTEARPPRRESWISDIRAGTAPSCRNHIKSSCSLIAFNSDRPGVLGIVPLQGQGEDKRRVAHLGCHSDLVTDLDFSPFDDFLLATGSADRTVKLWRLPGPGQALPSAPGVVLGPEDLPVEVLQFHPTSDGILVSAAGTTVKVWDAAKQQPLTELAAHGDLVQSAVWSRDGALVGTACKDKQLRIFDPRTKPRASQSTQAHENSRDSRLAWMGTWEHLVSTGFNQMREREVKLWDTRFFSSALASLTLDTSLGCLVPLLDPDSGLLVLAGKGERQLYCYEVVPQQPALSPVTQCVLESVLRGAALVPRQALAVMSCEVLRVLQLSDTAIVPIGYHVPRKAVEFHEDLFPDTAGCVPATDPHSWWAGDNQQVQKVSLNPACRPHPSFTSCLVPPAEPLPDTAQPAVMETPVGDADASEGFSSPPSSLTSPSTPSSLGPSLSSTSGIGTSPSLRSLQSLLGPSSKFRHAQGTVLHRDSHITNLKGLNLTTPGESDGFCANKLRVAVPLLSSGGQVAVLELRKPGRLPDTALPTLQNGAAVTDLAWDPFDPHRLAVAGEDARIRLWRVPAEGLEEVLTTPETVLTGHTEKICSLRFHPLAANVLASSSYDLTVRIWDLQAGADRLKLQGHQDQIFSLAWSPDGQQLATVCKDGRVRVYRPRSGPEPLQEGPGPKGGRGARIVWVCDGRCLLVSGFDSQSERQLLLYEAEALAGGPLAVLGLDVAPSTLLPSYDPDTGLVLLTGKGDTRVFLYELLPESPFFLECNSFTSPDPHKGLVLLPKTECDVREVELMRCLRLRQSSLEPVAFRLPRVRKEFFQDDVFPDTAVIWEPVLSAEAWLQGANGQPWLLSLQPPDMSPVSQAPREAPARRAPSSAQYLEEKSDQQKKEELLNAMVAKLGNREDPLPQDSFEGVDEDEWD
Chain of UniProt Q7Z401 (Q7Z401 whole entry, looked up): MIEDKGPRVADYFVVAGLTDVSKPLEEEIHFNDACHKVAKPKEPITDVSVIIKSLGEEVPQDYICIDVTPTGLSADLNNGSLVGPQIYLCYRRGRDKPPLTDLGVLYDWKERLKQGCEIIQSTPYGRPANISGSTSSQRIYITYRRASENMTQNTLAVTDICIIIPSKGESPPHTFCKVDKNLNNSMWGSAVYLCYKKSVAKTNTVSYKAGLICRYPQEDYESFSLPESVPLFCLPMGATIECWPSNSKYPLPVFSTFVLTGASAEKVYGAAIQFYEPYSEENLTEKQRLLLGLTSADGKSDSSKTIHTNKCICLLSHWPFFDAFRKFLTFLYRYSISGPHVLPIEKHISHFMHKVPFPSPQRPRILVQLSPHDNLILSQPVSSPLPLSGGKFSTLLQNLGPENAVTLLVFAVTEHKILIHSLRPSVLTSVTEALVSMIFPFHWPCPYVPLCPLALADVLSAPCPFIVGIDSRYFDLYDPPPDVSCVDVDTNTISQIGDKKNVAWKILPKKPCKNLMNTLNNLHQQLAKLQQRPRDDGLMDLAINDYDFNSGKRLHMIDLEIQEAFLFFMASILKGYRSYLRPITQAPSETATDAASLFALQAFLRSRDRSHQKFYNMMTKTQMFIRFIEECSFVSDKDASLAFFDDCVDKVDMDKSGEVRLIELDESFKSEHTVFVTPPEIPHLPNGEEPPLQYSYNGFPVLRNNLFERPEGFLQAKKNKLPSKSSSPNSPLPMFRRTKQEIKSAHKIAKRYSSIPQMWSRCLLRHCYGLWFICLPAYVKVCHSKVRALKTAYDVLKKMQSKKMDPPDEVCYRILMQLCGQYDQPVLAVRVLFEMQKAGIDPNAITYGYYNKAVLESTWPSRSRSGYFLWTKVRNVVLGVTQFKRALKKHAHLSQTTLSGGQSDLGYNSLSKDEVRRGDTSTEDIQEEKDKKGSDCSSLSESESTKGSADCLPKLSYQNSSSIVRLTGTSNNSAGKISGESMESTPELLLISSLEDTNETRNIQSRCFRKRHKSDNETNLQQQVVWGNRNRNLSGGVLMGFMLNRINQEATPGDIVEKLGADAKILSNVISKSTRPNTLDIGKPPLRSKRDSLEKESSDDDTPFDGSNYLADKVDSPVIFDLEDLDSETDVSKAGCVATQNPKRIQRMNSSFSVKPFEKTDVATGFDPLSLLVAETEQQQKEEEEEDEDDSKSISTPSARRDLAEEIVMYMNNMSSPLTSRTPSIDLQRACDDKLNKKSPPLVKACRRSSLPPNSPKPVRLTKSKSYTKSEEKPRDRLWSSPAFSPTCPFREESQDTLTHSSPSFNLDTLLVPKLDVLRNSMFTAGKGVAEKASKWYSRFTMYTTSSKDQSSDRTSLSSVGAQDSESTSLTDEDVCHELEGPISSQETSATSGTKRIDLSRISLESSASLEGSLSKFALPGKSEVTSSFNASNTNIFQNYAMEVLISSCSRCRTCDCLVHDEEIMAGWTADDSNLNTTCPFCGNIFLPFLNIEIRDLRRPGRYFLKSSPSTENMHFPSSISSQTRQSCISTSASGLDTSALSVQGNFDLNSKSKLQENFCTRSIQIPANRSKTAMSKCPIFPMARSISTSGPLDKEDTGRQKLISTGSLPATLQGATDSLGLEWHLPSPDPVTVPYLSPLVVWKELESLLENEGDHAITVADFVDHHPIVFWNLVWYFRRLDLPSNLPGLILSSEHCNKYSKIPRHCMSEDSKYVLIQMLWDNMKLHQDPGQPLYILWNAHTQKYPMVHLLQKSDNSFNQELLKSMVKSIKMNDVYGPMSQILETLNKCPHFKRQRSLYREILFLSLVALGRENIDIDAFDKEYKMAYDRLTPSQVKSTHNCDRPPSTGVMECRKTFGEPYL
Chain of UniProt Q96MX0 (Q96MX0 whole entry, looked up): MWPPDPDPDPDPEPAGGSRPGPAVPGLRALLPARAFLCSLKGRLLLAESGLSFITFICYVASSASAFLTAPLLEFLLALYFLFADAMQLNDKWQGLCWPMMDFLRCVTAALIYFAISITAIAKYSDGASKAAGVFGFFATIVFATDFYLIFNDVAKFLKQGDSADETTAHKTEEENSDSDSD

CLUH, A0A494C0R8: the log2 fold change in assay [1] is -0.115; with vorinostat, 0.028; in the assay with silmitasertib, 0.069; in assay [2] it was 0.033; in the assay with entospletinib it was 0.033.

With DPH5 isoform 5 (UniProt Q9H2P9), the log2 fold change in assay [1] is -0.046; with vorinostat, -0.06; with silmitasertib it was -0.015; in assay [2], 0.077; in the assay with entospletinib, -0.011.

For CNOT2 (UniProt Q9NZN8), the log2 fold change in assay [1] was 0.044; with vorinostat it was -0.207 (active); with silmitasertib, 0.015; in assay [2] it was -0.009; with entospletinib, -0.015.

For CSK (UniProt P41240), the log2 fold change in assay [1] is -0.008; with vorinostat, -0.262; with silmitasertib, -0.006; in assay [2] it was -0.021; with entospletinib, 0.195.

For the target CSPP1 (UniProt Q1MSJ5), the log2 fold change is 0.122 in assay [1]; 0.085 in the assay with vorinostat; -0.027 with silmitasertib; 0.043 in assay [2]; 0.003 in the assay with entospletinib.

For COG2 (UniProt Q14746), the log2 fold change is -0.031 in assay [1]; -0.315 (active) in the assay with vorinostat; 0.055 in the assay with silmitasertib; 0.061 in assay [2]; 0.058 with entospletinib.

Regarding CMTM3 (UniProt Q96MX0), the log2 fold change in assay [1] was 0.05; with vorinostat, -0.516 (active); with silmitasertib, -0.004; in assay [2], -0.03; with entospletinib, -0.004.

For CLPB isoform 2 (UniProt Q9H078), the log2 fold change in assay [1] is 0.075; with vorinostat, -0.446 (active); in the assay with silmitasertib, 0.062; in assay [2] it was -0.028; with entospletinib, 0.016.

DNAAF5 (UniProt Q86Y56): the log2 fold change was 0.029 in assay [1]; -0.313 (active) in the assay with vorinostat; 0.129 with silmitasertib; 0.02 in assay [2]; -0.012 with entospletinib.

As to CLCN3 (UniProt P51790), the log2 fold change in assay [1] was -0.165; with vorinostat, -0.171; with silmitasertib, 0.118; in assay [2], -0.245; with entospletinib it was 0.025.

For the target CORO1A (UniProt P31146), the log2 fold change is 0.094 in assay [1]; -0.412 (active) in the assay with vorinostat; -0.003 in the assay with silmitasertib; 0.025 in assay [2]; 0.116 with entospletinib.

Turning to DENND4A isoform 2 (UniProt Q7Z401), the log2 fold change in assay [1] was 0.046; in the assay with vorinostat, -0.379 (active); with silmitasertib it was 0.043; in assay [2], -0.02; with entospletinib, -0.013.

As for CORO7 (UniProt P57737), the log2 fold change in assay [1] was -0.053; with vorinostat, -0.019; with silmitasertib it was -0.017; in assay [2] it was 0.019; with entospletinib, -0.045.

Consider CUX1 isoform 3 (UniProt P39880), for which the log2 fold change is 0.008 in assay [1]; 0.005 in the assay with vorinostat; 0.025 with silmitasertib; -0.022 in assay [2]; -0.014 with entospletinib.

Turning to COX7B (UniProt P24311), the log2 fold change in assay [1] was -0.043; with vorinostat it was 0.081; with silmitasertib, 0; in assay [2], 0; with entospletinib, 0.104.

For the target COG4 (UniProt Q9H9E3), the log2 fold change in assay [1] was 0.101; in the assay with vorinostat it was -0.333 (active); with silmitasertib, 0.022; in assay [2] it was -0.022; with entospletinib, -0.023.

In the case of DOCK7 (UniProt Q96N67), the log2 fold change in assay [1] is 0.032; with vorinostat it was -0.348 (active); in the assay with silmitasertib it was 0.053; in assay [2], -0.019; in the assay with entospletinib it was -0.039.

Take CSNK1G3 (UniProt Q9Y6M4): the log2 fold change in assay [1] is -0.004; with vorinostat it was -0.011; with silmitasertib, 0.055; in assay [2], -0.029; with entospletinib, 0.039.
